Screens as filed in PubChem BioAssay.
D1 antag: human D1 dopamine receptor antagonism | P21728 | HEK293 TREx D1 cells, calcium flux, dopamine EC80; active compounds read low | activity change, negative = inhibition, % at 10 µM | 360,000 tested, 3.2% active | AID 504652; in the data active = activity change below about -30%; also: % is scaled to controls: 0 for no effect and ±100 for the full control effect
Target sequence (P21728 whole entry, looked up): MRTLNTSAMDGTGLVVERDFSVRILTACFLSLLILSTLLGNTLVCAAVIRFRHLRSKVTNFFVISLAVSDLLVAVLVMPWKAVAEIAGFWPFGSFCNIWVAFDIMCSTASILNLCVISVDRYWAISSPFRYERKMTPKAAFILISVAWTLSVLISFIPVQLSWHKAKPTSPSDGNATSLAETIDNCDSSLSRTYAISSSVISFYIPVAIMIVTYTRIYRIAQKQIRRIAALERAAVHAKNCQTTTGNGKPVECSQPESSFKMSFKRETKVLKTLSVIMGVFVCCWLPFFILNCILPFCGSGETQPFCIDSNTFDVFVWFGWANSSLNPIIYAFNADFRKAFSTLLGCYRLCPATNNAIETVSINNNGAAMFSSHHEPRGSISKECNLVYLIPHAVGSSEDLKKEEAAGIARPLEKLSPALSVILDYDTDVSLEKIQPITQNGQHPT
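Antagonism measured as reduced calcium response to an EC80 dopamine addition following 180 s compound pre-read; cells were inducible HEK293 Trex D1 plated overnight at 30 C, read kinetically at 1 cycle/sec.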
BCR signal inh: chronic active BCR signaling inhibition | ABC-DLBCL IkBa-CBG/CBR reporter, luminescence ratio, 4 h | Potency, µM (titrated, usually from 46.1 µM), without a hit: top-dose activity change, negative = inhibition, actives largely listed as inhibitors | 340,000 tested, 0.05% active | AID 493014; active = well fitted inhibition curve with a large enough effect in the signal ratio, with a control signal flat, not every such curve was filed as active; inconclusive = small, poorly fitted or top-dose-only effect, or effect the other way, or a change in a side signal; the % refers to the signal ratio;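 also: potency is read from the fitted curve at half-maximal effect; plate controls were basal doxycycline-induced cells for no effect and cells given 10 µM MG132 for full effect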
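Cell line TMD8 (human ABC DLBCL), stably expressing tet-inducible CBG68-IkBa fusion and CBR; IMDM/0.5% FBS; cpd up to 46 uM; dox induction, 4 h, 37C/5% CO2; dual luminescence; green/red ratio; MG132 control.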
D3 ag: activates the human D3 dopamine receptor; P35462; D3R DiscoveRx beta-arrestin cells, luminescence, 90 min; 410,000 tested, 0.58% active; max activation, %; in the data active = max activation above about 30%; also: 0% is about no effect
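Agonist-mode cell screen: cells plated at 1500/well and incubated overnight at 37 °C, then exposed to library compounds for 90 min at 37 °C. Detection reagent was added for 30–60 min at room temperature, and luminescence was read.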
D1 PAM: potentiators of human D1 dopamine receptor; P21728; HEK293 TREx D1 cells, calcium flux, dopamine EC20 potentiation; potentiation, % at 10 µM; 360,000 tested, 0.036% active; in the data active = potentiation above about 30%; also: 0% is about no effect
D1 ag: human D1 receptor agonism | HEK293 T-REx D1 cells, calcium flux, agonist mode | activation, % at 2 µM | 360,000 tested, 1% active; in the data active = activation above about 30%; also: 0% is about no effect
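Tetracycline-induced HEK293 TREx D1 cells, force-coupled to calcium signalling, were dye-loaded with a no-wash calcium kit. Compound was pin-added after a 10 s baseline. Fluorescence was read kinetically at 1 cycle/s for 180 s, with calcium rises flagged as agonism.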
DRD3 antagonist: blocks the human D3 dopamine receptor; D3R cells, DiscoveRx beta-arrestin luminescence, antagonist mode; active compounds read low; AID 652054; max response, negative = inhibition, %; P35462; 360,000 tested, 2.5% active; in the data active = max response below about -50%; inconclusive = no clear call, values can overlap the other calls; also: % is scaled to controls: 0 for no effect and ±100 for the full control effect
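Cells plated overnight at 1500 cells/well, then exposed to library compounds with dopamine controls for 90 minutes at 37 degrees C. DiscoveRx reagent added for 30–60 minutes at room temperature; luminescence read, quantitative HTS format.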
The depositor's hits bear a star; ? = inconclusive; / = not tested or not shown; ! = a repeat was not active. In the library only some 6% were active in any assay of this set; here they are far more common.

SMILES	D1 antag	BCR signal inh	D3 ag	D1 PAM	D1 ag	DRD3 antagonist
Cc1ccc(NC(=O)C2CCCN(c3ncnc4onc(C)c34)C2)c(Cl)c1 (stereo not given)	-53.9*	/	10.5	-7.5	14.5	/
COc1ccc(OC)c(NC(=O)Nc2ccc(Cl)cc2)c1	-43.1*	?	-20.2	-9.1	0.2	?
O=C(CNC(=O)C1CCCCC1)NNC(=O)c1ccccc1Br	-35.3*	-2.7%	-17.3	-8.4	1.6	-15.2
COc1cc(C(=S)N2CCOCC2)ccc1OC(=O)c1cc([N+](=O)[O-])c(C)c([N+](=O)[O-])c1	-0.4	1.8%	2.6	11.0	3.6	-3.0
C=CCn1c(SCC(=O)c2cc(C)n(C(C)COC)c2C)nc2sc(C)c(C)c2c1=O (stereo not given)	-25.0	?	59.6*	-0.2	3.0	20.4
COCCCNC(=O)C1CCN(c2nn3cc(-c4ccc(F)cc4)nc3s2)CC1	-10.3	/	9.5	-3.3	9.1	/
O=C(CSc1ccsc1[N+](=O)[O-])N1CCN(c2ccc(Cl)cc2)CC1	4.1	?	0.3	3.5	3.3	-9.4
CCCn1c(SCC(=O)Nc2nnc(CC)s2)nc2c1c(=O)n(C)c(=O)n2C	2.5	4.2%	/	5.2	1.4	/
COCCCN(Cc1cc(OC)c(OC)c(OC)c1)C(=S)Nc1cccc(Cl)c1	/	/	2.8	/	/	30.7
CCN1CCN(Cc2nc3cc(NC(=O)c4cccc([N+](=O)[O-])c4)ccc3n2CC)CC1	-3.6	/	-6.3	4.0	2.0	/
O=C(c1ccccc1)c1ccc(NCCCn2ccnc2)c([N+](=O)[O-])c1	-35.5*	-0.8%	-5.9	-11.5	15.3	?
Cc1cc(F)ccc1-c1cc(C(=O)Nc2ccc(F)cc2)[nH]n1	/	/	-22.1	/	/	-58.0*
O=C(CCC(=O)N1CCOc2ccc(Cl)cc21)NCCCN1CCN(Cc2ccccc2)CC1	-16.2	?	-13.2	-19.2	2.8	-59.7*
CCOC(=O)C1CCN(Cc2cccc(Oc3ccc(Cl)cc3)c2)CC1	3.9	-0.3%	6.1	4.8	3.7	?
CC(=C/c1ccccc1)/C=N/NC(=O)CSc1nc(C)cc(C)n1	-33.9*	1.9%	-0.4	-9.1	8.6	13.5
Cc1ccc(-c2csc3nc4cc(C(N)=O)ccc4c(=O)n23)cc1	-7.1	-1.1%	0.5	-6.5	2.1	-61.0*
CCC(C)NCCCOc1c(C)cc(C)cc1Br (stereo not given)	11.3	-6.3%	-3.5	-7.0	32.2*	-54.3*
O=[N+]([O-])c1cccc(OCCN2CCC(Cc3ccccc3)CC2)c1	-23.7	?	-20.8	-7.9	19.4	-101.7*
Cc1ccc2c(CNCc3cccs3)c(C(=O)O)n(Cc3ccc(F)cc3)c2c1	35.3	/	-4.6	1.4	0.4	/
Cc1c(Cl)cccc1NC(=S)N1CCN(Cc2ccccc2)CC1	-16.0	?	-5.4	-1.6	7.9	-13.0
Cc1ccc2c(c1)C(=O)CC1(CCCCCC1)O2	-17.7	-0.5%	-73.3	-2.1	-1.0	-114.6*
CCOC(=O)C(=O)c1csc(NC(=O)CCSc2ccc(C)cc2)n1	-78.7*	-0.2%	-1.2	-1.1	3.6	-3.0
CCn1nnc2cc(C(=O)Nc3ccc(C)cc3Br)ccc21	-5.3	/	-10.7	-2.4	4.5	/
O=C(Oc1ccc(C(=S)N2CCOCC2)cc1)c1ccc([N+](=O)[O-])cc1[N+](=O)[O-]	-2.5	0.0%	-7.7	-5.1	-0.6	-29.1
COc1ccc(C(O)(C(C)C)C(CN2CCOCC2)c2ccccc2)cc1 (stereo not given)	5.0	-1.8%	-1.5	-1.6	2.9	-14.3
SMILES	D1 antag	BCR signal inh	D3 ag	D1 PAM	D1 ag	DRD3 antagonist
Cc1ccc2cccc(N=Cc3c(C)[nH]n(-c4ccccc4)c3=O)c2n1	2.2	?	-28.2	-1.3	-0.2	-98.7*
COc1ccc(/C=C/C(=O)OCC(=O)c2ccc(S(=O)(=O)N3CCCCC3)cc2)cc1OC	-54.6*	-1.0%	4.0	-7.3	4.9	-1.7
O=C(NCc1ccco1)c1sc(=S)n2c1[nH]c(=O)c1ccccc12	-28.4	8.9%	3.4	-8.3	48.8*	18.7
COc1ccc(Cl)cc1NC(=O)NCC1CCN(C(=O)OC(C)(C)C)CC1	-13.0	-2.1%	-44.9	-6.8	3.9	-72.5*
CNC(=S)N1N=C(c2ccc(Br)cc2)CC1c1ccc(OC)cc1 (stereo not given)	13.2	1.2%	1.4	4.7	3.4	-12.6
Clc1ccc(CSc2snnc2-c2ccccc2)c(Cl)c1	-10.0	13.0%	-10.2	-5.2	51.1*	-4.2
CC(C)N(Cc1ccccc1)S(=O)(=O)c1ccc(N2CCCCS2(=O)=O)cc1	-12.4	/	8.2	0.3	4.9	/
Brc1c(CSc2nc3ccccc3o2)nc2ncccn12	-9.3	-2.1%	3.0	-1.2	0.4	-5.7
CCN(CC)C(=O)c1sc2c(c1C)c(=O)n(-c1ccc(Cl)c(Cl)c1)c(=O)n2Cc1ccccc1C#N	-14.5	11.7%	-3.0	-2.2	1.9	/
O=S(=O)(c1cccs1)N1CCCc2cccc(O)c21	-3.6	10.8%	-3.1	-2.5	4.4	-72.7*
CC/C(C)=N/Nc1ccc(S(=O)(=O)N2CCCC2)cc1[N+](=O)[O-]	-47.5*	-1.8%	-9.3	-1.1	2.0	-5.5
COc1ccccc1CNS(=O)(=O)CCNC(=O)c1ccccc1	-30.0*	?	-11.6	-4.2	8.0	-12.2
COc1ccc(CCn2c(C(C)C)nc3c(c(=O)c4ccccc4n3C)c2=O)cc1	-16.1	-11.8%	6.6	-5.2	140.3*	29.4
Nc1c(-c2nc(-c3ccc4c(c3)OCO4)cs2)c2ccccn2c1C(=O)c1ccc(Cl)cc1	8.8	/	-3.2	-0.9	0.3	/
CCOCCCN(Cc1ccco1)S(=O)(=O)c1cc2c(cc1Cl)NC(=O)CO2	1.6	/	-9.6	0.8	0.8	/
CCCCCCN1C[C@H](O)[C@@H](n2cc(COC(=O)c3ccccc3)nn2)C[C@@H]1c1ccc(Cl)cc1	/	/	4.0	/	/	15.2
Cc1c(C)n(Cc2ccc(F)cc2)c2ccc(C(=O)NCc3ccco3)cc12	-75.0*	/	-15.0	-7.8	6.0	/
Cc1cc(NC(=O)CSc2nc3ccccc3n2CC(=O)N2CC(C)CC(C)C2)no1 (stereo not given)	-41.3*	-8.2%	5.9	0.7	-1.2	16.5
NS(=O)(=O)c1cc(Br)c2c(c1)S(=O)(=O)NCN2	/	/	0.7	/	/	-10.2
O=C(COC(=O)c1ccc(O)cc1)c1ccc(S(=O)(=O)N2CCCCC2)cc1	-31.1*	-4.4%	-0.5	-9.2	9.5	-12.5
